Results as given in PubChem BioAssay.
Calls of active or inactive are those of the source.

Experiments:
[1] = molecular target: Albumin (Bos taurus) (UniProt P02769); assay: bovine serum albumin binders on microarray, profiling panel, artefact control for SMM control protein annotation, biochemical, small-molecule microarray, Alexa647 label, 635/667 nm fluorescence (AID 1118); settings: BSA-A647 binding, fluorescence 635 nm, higher = more signal;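 further: score merges 667 nm emission intensity and signal-to-noise per printed compound spot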
[2] = small-molecule microarray binders of probe aXIP, primary screen, biochemical, NeuroSMM set, 635/667 nm fluorescence (AID 1119); settings: higher = more signal, called active from +8 up or from −8 down;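 further: probe is the protein aXip251-270 applied at 1 µg/mL to compound-printed slides; binding of probe to printed compounds measured as 667 nm fluorescence plus signal to noise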
[3] = small-molecule binders of probe aNOTCH3, primary screen, biochemical, small-molecule microarray, 635/667 nm fluorescence (AID 1120); settings: higher = more signal;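 further: probe is a biotin-tagged antibody raised against NOTCH3 rather than NOTCH3 protein; score merges spot fluorescence near 667 nm with spot signal to noise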
[4] = small-molecule binders of probe aNOTCH2, primary screen, biochemical, small-molecule microarray, 635/667 nm fluorescence (AID 1121); settings: higher = more signal;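 further: score merges feature fluorescence read at 667 nm with its signal to noise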
[5] = molecular target: Carbonic anhydrase 2 (Homo sapiens) (UniProt P00918); assay: CAII small-molecule binders, profiling panel, biochemical, small-molecule microarray, Alexa647-labelled CAII (AID 1122); settings: CAII-A647 binding fluorescence, higher = more signal
[6] = COS7 lysate on small-molecule microarray, probe aHis, 635 nm (AID 1123); settings: COS7 cell lysate, fluorescence, higher = more signal;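 further: z-score combines 667nm fluorescence intensity with signal-to-noise per printed compound spot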
[7] = compound binding in COS7 lysate, probe aLAP1, primary screen, cell lysate, small-molecule microarray (AID 1124); settings: probe aLAP1, fluorescence, higher = more signal;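 further: lysate comes from COS7 cells expressing LAP1 and is applied at 0.3 µg/mL; score merges spot fluorescence near 667 nm with signal-to-noise over triplicate slides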
[8] = system: Sam68 (KHDRBS1); assay: Sam68 small-molecule binders, primary screen, biochemical, small-molecule microarray, 635 nm fluorescence (AID 1125); settings: small-molecule microarray binding, higher = more signal;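 further: score merges 667 nm channel intensity with signal to noise over triplicate slides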
[9] = system: Chordin-like protein 2 (CHRDL2); assay: CHRDL2 small-molecule binders, primary screen, biochemical, small-molecule microarray, 635 nm fluorescence (AID 1126); settings: small-molecule microarray binding, fluorescence 635 nm; higher = more signal;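 further: printed compound slides probed with Chrdl2 protein at 4 µg/mL for 1 h at 4 C; score merges 667 nm emission intensity with signal to noise over three replicate slides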
[10] = molecular target: Concanavalin-A (Canavalia ensiformis) (UniProt P02866); assay: ConA small-molecule binders, primary screen, artefact control for SMM control protein annotation, biochemical, small-molecule microarray, Alexa647 label, 635 nm (AID 1127); settings: ConA-A647 binding fluorescence, higher = more signal;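 further: z combines 667 nm emission intensity with signal-to-noise across three replicate slides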
[11] = anti-His antibody binders, primary screen, artefact control for SMM control protein annotation, biochemical, small-molecule microarray, 635 nm fluorescence (AID 1128); settings: anti-His Alexa647 antibody binding, higher = more signal;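 further: score merges feature fluorescence with signal-to-noise for each printed compound spot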
[12] = system: Human papillomavirus type 1a E7 protein (residues 1-88); assay: HPV1a E7 small-molecule binders, primary screen, biochemical, small-molecule microarray, residues 1-88, 635 nm (AID 1129); settings: small-molecule microarray binding, fluorescence 635 nm; higher = more signal
[13] = molecular target: Focal adhesion kinase 1 (Homo sapiens) (UniProt Q05397); assay: small-molecule microarray binders of FAK, primary screen, biochemical, 635/667 nm fluorescence, BSA, DTT (AID 1130); settings: PTK2 binding, 635 nm fluorescence, higher = more signal;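 further: composite of spot emission at 667 nm and signal to noise over triplicate slides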
[14] = system: Fibrinogen (Alexa647-labelled); assay: fibrinogen binders on compound microarrays, profiling panel, artefact control for SMM control-protein annotation, biochemical, small-molecule microarray, 635/667 nm fluorescence (AID 1131); settings: fibrinogen-A647 binding fluorescence, higher = more signal;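 further: z-score merges 667 nm fluorescence with per-spot signal-to-noise over triplicate slides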
[15] = molecular target: Follistatin (Homo sapiens) (UniProt P19883); assay: follistatin binders on small-molecule microarrays, primary screen, biochemical, small-molecule microarray, 635/667 nm fluorescence (AID 1132); settings: FST binding, 635 nm fluorescence, higher = more signal
[16] = molecular target: Fibroblast growth factor 2 (Homo sapiens) (UniProt P09038); assay: FGF2 binders on small-molecule microarrays, primary screen, biochemical, small-molecule microarray, 635/667 nm fluorescence (AID 1133); settings: small-molecule microarray binding, FGF2, fluorescence 635/667; higher = more signal
[17] = mitochondrial membrane potential change in A549 cells, profiling panel, cell-based, JC-1 fluorescence, basal, 24 h, 100 nL (AID 1138); settings: higher = more signal;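 further: A549 lung adenocarcinoma cells under basal conditions with no added stimulus; test concentration not given here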
[18] = system: Lefty1; assay: Lefty1 binders on small-molecule microarrays, primary screen, biochemical, small-molecule microarray, 635/667 nm fluorescence (AID 1139); settings: small-molecule microarray binding, fluorescence 635/667; higher = more signal
[19] = system: wheat germ agglutinin (Triticum aestivum), Alexa647-labelled; assay: wheat germ agglutinin binders on compound microarrays, profiling panel, artefact control for SMM control-protein annotation, biochemical, small-molecule microarray, 635/667 nm fluorescence (AID 1140); settings: WGA-A647 binding, 635 nm fluorescence, higher = more signal;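 further: score merges 667 nm feature emission with signal to noise over triplicate slides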
[20] = molecular target: Luciferin 4-monooxygenase (Photinus pyralis) (UniProt P08659); assay: firefly luciferase enzyme inhibitors, primary screen, biochemical, luminescence, purified enzyme, 2006 set (AID 1141); settings: SteadyGlo luminescence, 30 min, higher = more signal, called active from +8 up or from −8 down;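 further: cell-free assay with purified firefly luciferase at 100 ng per well in PBS; test concentration not given here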
Luciferin 4-monooxygenase (Photinus pyralis), sequence (P08659 whole entry, looked up): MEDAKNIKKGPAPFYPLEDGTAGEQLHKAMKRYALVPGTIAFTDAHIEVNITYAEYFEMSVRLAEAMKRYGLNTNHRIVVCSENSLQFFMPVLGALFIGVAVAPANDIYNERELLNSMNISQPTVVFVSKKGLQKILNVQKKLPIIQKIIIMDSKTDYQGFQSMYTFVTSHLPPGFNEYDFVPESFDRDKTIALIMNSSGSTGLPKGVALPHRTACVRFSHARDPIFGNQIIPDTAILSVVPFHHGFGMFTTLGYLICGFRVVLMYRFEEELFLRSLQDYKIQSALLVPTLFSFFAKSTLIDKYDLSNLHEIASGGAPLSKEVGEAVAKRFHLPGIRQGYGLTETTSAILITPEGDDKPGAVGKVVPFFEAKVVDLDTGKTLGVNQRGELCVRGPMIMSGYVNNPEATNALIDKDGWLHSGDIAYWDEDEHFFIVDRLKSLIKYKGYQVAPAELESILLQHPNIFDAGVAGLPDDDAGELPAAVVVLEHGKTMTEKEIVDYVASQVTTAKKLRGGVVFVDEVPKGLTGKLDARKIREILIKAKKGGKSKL

Focal adhesion kinase 1 (Homo sapiens), sequence (Q05397 whole entry, looked up): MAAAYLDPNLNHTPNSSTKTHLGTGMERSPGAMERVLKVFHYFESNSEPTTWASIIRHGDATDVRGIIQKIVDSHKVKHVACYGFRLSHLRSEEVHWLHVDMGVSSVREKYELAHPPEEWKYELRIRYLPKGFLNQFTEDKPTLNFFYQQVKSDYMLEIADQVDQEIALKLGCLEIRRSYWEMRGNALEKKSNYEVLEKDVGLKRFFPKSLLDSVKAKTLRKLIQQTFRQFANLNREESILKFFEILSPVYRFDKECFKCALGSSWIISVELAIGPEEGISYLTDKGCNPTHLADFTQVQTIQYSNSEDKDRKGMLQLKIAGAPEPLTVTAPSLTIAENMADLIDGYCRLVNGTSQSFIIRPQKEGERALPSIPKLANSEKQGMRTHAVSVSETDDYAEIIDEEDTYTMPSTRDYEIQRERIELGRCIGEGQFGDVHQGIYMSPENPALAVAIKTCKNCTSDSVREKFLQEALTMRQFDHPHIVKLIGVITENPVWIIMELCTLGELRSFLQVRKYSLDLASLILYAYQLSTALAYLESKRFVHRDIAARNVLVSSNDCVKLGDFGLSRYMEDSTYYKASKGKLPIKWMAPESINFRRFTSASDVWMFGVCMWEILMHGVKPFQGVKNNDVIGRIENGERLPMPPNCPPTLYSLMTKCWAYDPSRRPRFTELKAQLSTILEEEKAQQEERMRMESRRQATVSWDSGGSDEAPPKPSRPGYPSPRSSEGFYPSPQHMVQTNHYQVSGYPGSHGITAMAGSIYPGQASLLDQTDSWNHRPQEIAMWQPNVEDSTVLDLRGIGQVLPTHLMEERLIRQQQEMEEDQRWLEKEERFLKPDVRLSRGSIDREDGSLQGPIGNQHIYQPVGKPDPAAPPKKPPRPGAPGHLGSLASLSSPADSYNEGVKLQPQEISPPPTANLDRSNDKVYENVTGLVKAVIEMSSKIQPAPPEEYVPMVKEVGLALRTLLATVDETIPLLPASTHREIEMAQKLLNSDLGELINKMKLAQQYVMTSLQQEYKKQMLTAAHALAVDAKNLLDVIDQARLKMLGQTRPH
Concanavalin-A (Canavalia ensiformis), sequence (P02866 whole entry, looked up): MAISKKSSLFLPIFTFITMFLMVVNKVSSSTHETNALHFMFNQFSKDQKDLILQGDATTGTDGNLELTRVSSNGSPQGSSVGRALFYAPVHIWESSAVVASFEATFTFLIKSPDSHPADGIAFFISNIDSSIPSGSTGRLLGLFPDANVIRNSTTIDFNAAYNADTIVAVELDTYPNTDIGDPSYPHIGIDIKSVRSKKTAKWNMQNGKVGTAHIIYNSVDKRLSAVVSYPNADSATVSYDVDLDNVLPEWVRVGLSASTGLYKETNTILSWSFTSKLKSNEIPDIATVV
Follistatin (Homo sapiens), sequence (P19883 whole entry, looked up): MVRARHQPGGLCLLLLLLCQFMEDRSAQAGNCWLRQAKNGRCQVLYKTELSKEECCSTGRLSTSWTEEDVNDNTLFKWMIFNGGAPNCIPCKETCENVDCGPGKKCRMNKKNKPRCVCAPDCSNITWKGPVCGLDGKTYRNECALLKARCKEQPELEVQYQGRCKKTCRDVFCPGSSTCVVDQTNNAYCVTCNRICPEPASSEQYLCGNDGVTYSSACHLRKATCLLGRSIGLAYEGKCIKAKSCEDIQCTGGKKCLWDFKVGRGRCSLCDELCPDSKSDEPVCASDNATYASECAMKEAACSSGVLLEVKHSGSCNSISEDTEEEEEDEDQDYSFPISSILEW
Albumin (Bos taurus), sequence (P02769 whole entry, looked up): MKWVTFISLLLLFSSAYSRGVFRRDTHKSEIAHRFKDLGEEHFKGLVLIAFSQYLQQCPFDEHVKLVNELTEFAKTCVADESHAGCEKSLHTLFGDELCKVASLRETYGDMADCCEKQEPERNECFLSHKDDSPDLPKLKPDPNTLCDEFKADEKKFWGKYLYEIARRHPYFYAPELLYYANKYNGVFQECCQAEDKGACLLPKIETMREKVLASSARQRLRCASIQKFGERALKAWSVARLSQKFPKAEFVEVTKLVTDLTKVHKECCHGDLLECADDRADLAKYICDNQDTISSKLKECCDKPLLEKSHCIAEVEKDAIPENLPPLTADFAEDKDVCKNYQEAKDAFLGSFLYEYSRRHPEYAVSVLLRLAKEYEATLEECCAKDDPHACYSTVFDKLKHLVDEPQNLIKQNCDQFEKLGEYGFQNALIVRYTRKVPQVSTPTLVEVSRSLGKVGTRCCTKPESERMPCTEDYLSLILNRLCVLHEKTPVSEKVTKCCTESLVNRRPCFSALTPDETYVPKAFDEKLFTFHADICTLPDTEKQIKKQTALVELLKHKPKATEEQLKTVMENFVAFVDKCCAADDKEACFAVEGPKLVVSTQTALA
Fibroblast growth factor 2 (Homo sapiens), sequence (P09038 whole entry, looked up): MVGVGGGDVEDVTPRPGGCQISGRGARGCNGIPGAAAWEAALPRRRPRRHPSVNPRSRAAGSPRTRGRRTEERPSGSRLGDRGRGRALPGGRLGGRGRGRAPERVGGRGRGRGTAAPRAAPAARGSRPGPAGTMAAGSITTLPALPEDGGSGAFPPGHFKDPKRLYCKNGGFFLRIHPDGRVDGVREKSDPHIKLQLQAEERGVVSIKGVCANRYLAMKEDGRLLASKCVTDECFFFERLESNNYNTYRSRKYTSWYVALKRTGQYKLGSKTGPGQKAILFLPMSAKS

| SMILES | composite z-score [1] | composite Z-score [2] | composite z-score [3] | composite z-score [4] | composite z-score [5] | composite z-score [6] | composite z-score [7] | composite z-score [8] | composite z-score [9] | composite z-score [10] | composite z-score [11] | composite z-score [12] | composite z-score [13] | composite z-score [14] | composite z-score [15] | composite z-score [16] | z-score [17] | composite z-score [18] | composite z-score [19] | z-score [20] |
| --- | --- | --- | --- | --- | --- | --- | --- | --- | --- | --- | --- | --- | --- | --- | --- | --- | --- | --- | --- | --- |
| COC(=O)[C@@]1(Cc2ccccc2)[C@H]2c3cc(C(=O)N4CCCC4)n(Cc4cc(F)cc5c4OCOC5)c3C[C@H]2CN1C(=O)c1ccccc1 | 1.11 | 0.143 (inactive) | 0.218 | 0.163 | 0.553 | 2.57 | 0.141 | 0.797 | -0.233 | 0.511 | 0.69 | 1.24 | 0.366 | 0.963 | -0.0178 | -0.575 | 0.487 | -0.359 | 0.711 | 0.827 (inactive) |
| CC=CC(O)C1C=CC2C(=O)N(C)C(=O)C2N1Nc1ccc([N+](=O)[O-])cc1[N+](=O)[O-] (stereo not given) | 0.9 | 0.236 (inactive) | -0.0932 | -0.0351 | 0.834 | 1.08 | 0.146 | -0.52 | 0.001 | 0.458 | 2.66 | -0.935 | 0.247 | -1.22 | -0.0096 | -0.582 | 0.533 | 0.0657 | -0.0025 | -0.419 (inactive) |
| C[C@@H]1ON(c2ccc(C(=O)OC(C)(C)C)cc2)[C@H](c2ccc(Br)cc2)[C@H]1C(=O)N1C(=O)OC[C@H]1Cc1ccccc1 | 0.778 | -0.359 (inactive) | 0.0773 | -0.0984 | 0.235 | 1.86 | 0.0865 | 1.28 | 0.491 | 1.08 | 0.405 | 1.05 | -0.204 | 0.97 | 0.7 | 0.734 | 1.59 | 0.822 | 0.377 | -0.874 (inactive) |
| COc1ccc([Si](C)(C)[C@H]2[C@H](CCn3cc([C@H](O)c4ccccc4)nn3)O[C@@]3(C(=O)N(Cc4ccc(N5CCOC5=O)cc4)c4ccccc43)[C@@H]2C)cc1 | -0.397 | 0.486 (inactive) | -0.172 | -0.186 | -0.586 | -0.55 | -1.14 | -0.426 | -0.586 | -0.321 | -0.194 | -0.993 | -0.775 | -0.231 | -0.988 | -0.785 | 1.26 | -0.919 | -0.0383 | -0.278 (inactive) |
| NC(=O)NCC#Cc1ccc2c(c1)[C@]1(C(=O)N2)[C@H](c2ccc(O)cc2)N2[C@H](c3ccccc3)[C@H](c3ccccc3)OC(=O)[C@H]2[C@@H]1C(=O)Nc1nc2ccccc2s1 | 0.121 | 0.0296 (inactive) | -0.0259 | -0.0203 | 0.431 | 0.66 | 0.11 | 0.637 | 1.17 | 0.962 | -0.185 | 0.622 | -0.15 | 0.666 | 1.44 | 1.49 | -2.24 | 0.9 | 0.717 | -1.49 (inactive) |
| [N-]=[N+]=NCc1ccccc1C[C@@]1(C(=O)NCCN2CCOCC2)N=C(c2ccc(OCCCO)cc2)O[C@@H]1c1ccccc1N=[N+]=[N-] | 0.678 | 0.653 (inactive) | 0.163 | -0.116 | 0.419 | 1.6 | 0.276 | 1.3 | -0.396 | 1.09 | 1.4 | 1.19 | 1.05 | 0.957 | 0.423 | -0.498 | -0.183 | -0.165 | 0.963 | -5.91 (inactive) |
| [N-]=[N+]=Nc1ccccc1C[C@]1(C(=O)NCc2ccccc2)N=C(c2ccc(OCCCO)cc2)O[C@H]1c1ccccc1 | 0.989 | 0.0068 (inactive) | 0.285 | 0.0443 | 0.714 | 2.93 | 0.373 | 1.29 | -0.755 | 1.07 | 1.93 | 1.24 | 0.0541 | 0.998 | 1.13 | 0.0124 | 0.482 | 0.0213 | 1.12 | -1.34 (inactive) |
| CCCCC(CC)C(O)C1C=CC2C(=O)N(c3ccccc3)C(=O)C2N1Nc1ccc([N+](=O)[O-])cc1 (stereo not given) | 0.985 | -0.189 (inactive) | 0.44 | -0.161 | 0.652 | 1.86 | 0.914 | 1.31 | 0.0772 | 1.18 | 1.48 | 1.23 | 0.623 | 1.04 | 1.21 | 0.456 | -1.19 | 0.39 | 1.02 | 0.262 (inactive) |
| COC1(C)CN(Cc2ccccc2Br)[C@H](/C=C/c2ccccc2)[C@H](Cc2ccccc2)O1 (stereo not given in full) | -0.403 | 0.0873 (inactive) | -0.236 | -0.198 | 0.0397 | 0.203 | -0.195 | -0.435 | -0.77 | -0.0737 | 0.258 | -0.561 | 0.106 | -0.291 | -0.598 | -0.375 | 0.267 | 0.0787 | 0.0565 | -0.238 (inactive) |
| COc1ccc(C(O)C2C=CC3C(=O)N(Cc4ccccc4)C(=O)C3N2n2cnnc2)c2ccccc12 (stereo not given) | 0.626 | 0.624 (inactive) | -0.0238 | -0.125 | 0.783 | 1.65 | 0.686 | 1.01 | -2.13 | 0.388 | 0.727 | 0.782 | 1.77 | 1.01 | 0.421 | -1.54 | -1.08 | 0.635 | 0.0261 | 1.01 (inactive) |
